Laboratory results reported in PubChem BioAssay (NCI).
The panel holds about 79,000 compounds, 15% with a hit somewhere; the sample as a whole holds those more often. The source made the active and inactive calls. Rule as the data show it: active = growth inhibition above about 70%; inactive = the rest.

Legend:
[1] = NCI Yeast Anticancer Drug Screen. Data for the wt1 strain (AID 149);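 also: 0% = growth of vehicle-treated wt1 cultures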; conditions: S. cerevisiae wt1 strain (SPY 50644) growth inhibition, active compounds read high
Outline: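 wt1 yeast, compound-treated; % growth inhibition vs vehicle control.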

[2] = NCI Yeast Anticancer Drug Screen. Data for the rad50EPP+ strain (AID 151);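 also: 0% = growth of vehicle-treated control cultures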; conditions: S. cerevisiae rad50 mutant strain, active compounds read high
Outline: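 Measured: growth inhibition of rad50EPP+ yeast. Reference: vehicle-treated controls. Screen uses strains with defined genetic alterations in DNA damage repair or cell cycle control.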

[3] = NCI Yeast Anticancer Drug Screen. Data for the rad50 strain (AID 155);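 also: 0% = growth of vehicle-only cultures of the same strain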; conditions: S. cerevisiae rad50 strain growth inhibition, active compounds read high
Outline: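 Genetically altered yeast (DNA repair pathway); compound treatment; growth inhibition vs vehicle ctrl.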

[4] = NCI Yeast Anticancer Drug Screen. Data for the mec2-1 strain (AID 157); conditions: S. cerevisiae mec2-1 strain, active compounds read high
Outline: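 Compounds were applied to mec2-1 yeast cells. Their growth was then compared with that of vehicle-treated cultures to give growth inhibition.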

[5] = NCI Yeast Anticancer Drug Screen. Data for the rad14 strain (AID 159);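 also: 0% = growth of vehicle-treated control cultures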; conditions: S. cerevisiae rad14 strain growth inhibition, active compounds read high
Outline: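 Test compounds were applied to a repair-deficient yeast strain. Its growth was then compared with that of cultures given vehicle alone, and inhibition was expressed relative to those controls.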

[6] = NCI Yeast Anticancer Drug Screen. Data for the sgs1 mgt1 strain (AID 161);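 also: 0% = growth of cultures given vehicle only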; conditions: S. cerevisiae sgs1 mgt1 strain, active compounds read high
Outline: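 Percent growth inhibition was derived by comparing compound-exposed mutant yeast with vehicle-exposed cultures. The strain carries alterations in DNA damage repair.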

[7] = NCI Yeast Anticancer Drug Screen. Data for the CLN2oe strain (AID 163);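 also: 0% = growth of vehicle-only control cultures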; conditions: S. cerevisiae CLN2oe strain, active compounds read high
Outline: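 Cells of an engineered yeast line with disturbed cell-cycle regulation are treated with compound. Inhibition of growth is then calculated relative to the vehicle-treated reference.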

[8] = NCI Yeast Anticancer Drug Screen. Data for the cln2 rad14 strain (AID 165);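 also: 0% = growth equal to vehicle treated cultures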; conditions: S. cerevisiae cln2 rad14 strain, active compounds read high
Outline: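 Strain: cln2 rad14 yeast, altered in cell cycle control and DNA damage repair. Read-out: growth inhibition vs vehicle.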

[9] = NCI Yeast Anticancer Drug Screen. Data for the bub3 strain (AID 167); conditions: S. cerevisiae bub3 mutant strain, active compounds read high
Outline: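 Yeast carrying a defined mutation is treated with each compound, and growth is compared with that of vehicle-exposed cells to give inhibition.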

[10] = NCI Yeast Anticancer Drug Screen. Data for the wt2 strain (AID 169);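 also: 0% = growth of vehicle-treated yeast cultures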; conditions: S. cerevisiae wt2 strain growth inhibition, active compounds read high
Outline: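 Growth of compound-treated yeast is measured and expressed as inhibition relative to vehicle-only controls.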

[11] = NCI Yeast Anticancer Drug Screen. Data for the mlh1 strain (AID 171);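 also: 0% = growth of vehicle-treated control cultures of the same strain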; conditions: S. cerevisiae mlh1 strain growth inhibition, active compounds read high
Outline: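 Test agents were incubated with yeast bearing a defined DNA damage repair or cell cycle control alteration; values are growth inhibition normalised to vehicle-treated cultures.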

[12] = NCI Yeast Anticancer Drug Screen. Data for the mlh1 rad18 strain (AID 175); conditions: S. cerevisiae mlh1 rad18 strain growth inhibition, active compounds read high
Outline: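 A repair-deficient yeast strain is exposed to test compound, and growth is scored relative to vehicle-treated controls.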

[13] = NCI Yeast Anticancer Drug Screen. Data for the rad18 strain (AID 177); conditions: S. cerevisiae rad18 mutant growth inhibition, active compounds read high
Outline: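 DNA-repair-defective yeast; compound treatment; growth inhibition scored against vehicle.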

[14] = NCI Yeast Anticancer Drug Screen. Data for the mgt1 strain (AID 153); conditions: S. cerevisiae mgt1 mutant growth inhibition, active compounds read high
Outline: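 Compounds were applied to mgt1 mutant yeast, and growth was then compared against vehicle-treated control cultures to give percent inhibition.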

[15] = NCI Yeast Anticancer Drug Screen. Data for the sgs1 strain (AID 173);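 also: 0% = growth of vehicle-only control cultures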; conditions: S. cerevisiae sgs1 mutant, active compounds read high
Outline: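 Strain with an altered DNA repair or cell cycle pathway exposed to compound. Growth then measured. Value = inhibition versus vehicle control.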

[16] = at 5.0 µM (retest, dose inferred, filed as 0.5)
[17] = at 50.0 µM (retest, dose inferred, filed as 5.0)

Measured: growth inhibition

CN(C)N1C(=O)SCC(c2ccccc2)(c2ccccc2)C1=O
active: [13]; at 100.0 µM 75%
inactive: [1]; at 1.2 µM -4% | [1]; at 3.7 µM -4% | [1]; at 11.0 µM -3% | [1]; at 33.0 µM 6% | [1]; at 100.0 µM 16% | [2]; at 1.2 µM -2% | [2]; at 3.7 µM 2% | [2]; at 11.0 µM -32% | [2]; at 33.0 µM 4% | [2]; at 100.0 µM 7% | [3]; at 1.2 µM 4% | [3]; at 3.7 µM 7% | [3]; [16] -10% | [3]; at 11.0 µM 8% | [3]; at 33.0 µM 30% | [3]; [17] 61% | [3]; at 50.0 µM 64.8% | [3]; at 100.0 µM 50% | [4]; at 1.2 µM 1% | [4]; at 3.7 µM 1% | [4]; [16] 9% | [4]; at 11.0 µM 2% | [4]; at 33.0 µM 9% | [4]; [17] 43% | [4]; at 50.0 µM 10.2% | [4]; at 100.0 µM 27% | [5]; at 1.2 µM 1% | [5]; at 3.7 µM -3% | [5]; at 11.0 µM -4% | [5]; at 33.0 µM -15% | [5]; at 100.0 µM -19% | [6]; [16] 11% | [6]; [17] 43% | [6]; at 50.0 µM 15.4% | [7]; at 1.2 µM -2% | [7]; at 3.7 µM 7% | [7]; at 11.0 µM 2% | [7]; at 33.0 µM 1% | [7]; at 100.0 µM 2% | [8]; [16] -26% | [8]; [17] 3% | [8]; at 50.0 µM 6.9% | [9]; at 1.2 µM -2% | [9]; at 3.7 µM -1% | [9]; [16] 12% | [9]; at 11.0 µM 12% | [9]; at 33.0 µM 17% | [9]; [17] 60% | [9]; at 50.0 µM 21.6% | [9]; at 100.0 µM 23% | [10]; at 1.2 µM -2% | [10]; at 3.7 µM -3% | [10]; at 11.0 µM -1% | [10]; at 33.0 µM 4% | [10]; at 100.0 µM 11% | [11]; at 1.2 µM -1% | [11]; at 3.7 µM 1% | [11]; at 11.0 µM 1% | [11]; at 33.0 µM 12% | [11]; at 100.0 µM -10% | [12]; [16] 12% | [12]; [17] 29% | [12]; at 50.0 µM 47% | [13]; at 1.2 µM 6% | [13]; at 3.7 µM 5% | [13]; at 11.0 µM 26% | [13]; at 33.0 µM 59%

O=C1OC(/C=C/c2ccccc2)Sc2ccccc21 (stereo not drawn)
active: [9]; at 50.0 µM 89.3%
inactive: [1]; at 1.2 µM -3% | [1]; at 3.7 µM 0% | [1]; at 11.0 µM 1% | [1]; at 33.0 µM 2% | [1]; at 100.0 µM 8% | [2]; at 1.2 µM 5% | [2]; at 3.7 µM 5% | [2]; at 11.0 µM 13% | [2]; at 33.0 µM 18% | [2]; at 100.0 µM 23% | [14]; at 1.2 µM -1% | [14]; at 3.7 µM 2% | [14]; at 11.0 µM 4% | [14]; at 33.0 µM 10% | [14]; at 100.0 µM 44% | [4]; at 1.2 µM -3% | [4]; at 3.7 µM -3% | [4]; [16] 10% | [4]; at 11.0 µM 0% | [4]; at 33.0 µM 10% | [4]; [17] 8% | [4]; at 50.0 µM 29.8% | [4]; at 100.0 µM 24% | [5]; at 1.2 µM 1% | [5]; at 3.7 µM 0% | [5]; at 11.0 µM 4% | [5]; at 33.0 µM 12% | [5]; at 100.0 µM 23% | [6]; [16] 3% | [6]; [17] 7% | [6]; at 50.0 µM 30.9% | [7]; at 1.2 µM 0% | [7]; at 3.7 µM 2% | [7]; at 11.0 µM -1% | [7]; at 33.0 µM 3% | [7]; at 100.0 µM 17% | [8]; [16] -34% | [8]; [17] -47% | [8]; at 50.0 µM -26.9% | [9]; at 1.2 µM 5% | [9]; at 3.7 µM 11% | [9]; [16] 7% | [9]; at 11.0 µM 33% | [9]; at 33.0 µM 46% | [9]; [17] 50% | [9]; at 100.0 µM 62% | [11]; at 1.2 µM 1% | [11]; at 3.7 µM 3% | [11]; at 11.0 µM 7% | [11]; at 33.0 µM 12% | [11]; at 100.0 µM 26% | [15]; at 1.2 µM 0% | [15]; at 3.7 µM 2% | [15]; at 11.0 µM 6% | [15]; at 33.0 µM 12% | [15]; at 100.0 µM 25% | [12]; [16] 11% | [12]; [17] 27% | [12]; at 50.0 µM 32.9% | [13]; at 1.2 µM 1% | [13]; at 3.7 µM 4% | [13]; at 11.0 µM 7% | [13]; at 33.0 µM 19% | [13]; at 100.0 µM 43%
